# Results taken from the supplement of paper PMC9694430.
# Counter-ions that a name gives are not always drawn.
# What was measured:
# Assay in all cases: thermal shift delta Tm vs DMSO control; higher = stronger stabilization (binding)
# Details in all cases: 12.5 µM; protein concentration 2 µM
# LOC_OS01G01410-cb001 = tested on: LOC_OS01G01410-cb001
# Procedure, shortened: (§1)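 The melting temperature shift given here is a triplicate mean, measured against protein that received only DMSO. Melting temperatures came from Boltzmann fits of differential scanning fluorimetry data on E. coli-expressed, purified rice kinase domain constructs. Each 19.5 μl well contained 2 μM kinase, 100 mM potassium phosphate pH 7.5, 150 mM NaCl, 10% glycerol, 5 × SYPRO Orange and compound in DMSO. Plates were scanned from 25°C to 95°C at 0.05°C/s.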
# LOC_OS01G02750-cb003 = tested on: LOC_OS01G02750-cb003
# Procedure, shortened: as §1
# LOC_OS01G10900-cb004 = tested on: LOC_OS01G10900-cb004
# Procedure, shortened: as §1
# LOC_OS01G13800-cb001 = tested on: LOC_OS01G13800-cb001
# Procedure, shortened: as §1
# LOC_OS01G14860-cb001 = tested on: LOC_OS01G14860-cb001
# Procedure, shortened: as §1
# LOC_OS01G21960-cb002 = tested on: LOC_OS01G21960-cb002
# Procedure, shortened: as §1
# LOC_OS01G39600-cb002 = tested on: LOC_OS01G39600-cb002
# Procedure, shortened: as §1
# LOC_OS01G48390-cb002 = tested on: LOC_OS01G48390-cb002
# Procedure, shortened: as §1
# LOC_OS01G51400-cb002 = tested on: LOC_OS01G51400-cb002
# Procedure, shortened: as §1
# LOC_OS01G52050-cb004 = tested on: T1, LOC_OS01G52050-cb004
# T1 sequence (whole entry): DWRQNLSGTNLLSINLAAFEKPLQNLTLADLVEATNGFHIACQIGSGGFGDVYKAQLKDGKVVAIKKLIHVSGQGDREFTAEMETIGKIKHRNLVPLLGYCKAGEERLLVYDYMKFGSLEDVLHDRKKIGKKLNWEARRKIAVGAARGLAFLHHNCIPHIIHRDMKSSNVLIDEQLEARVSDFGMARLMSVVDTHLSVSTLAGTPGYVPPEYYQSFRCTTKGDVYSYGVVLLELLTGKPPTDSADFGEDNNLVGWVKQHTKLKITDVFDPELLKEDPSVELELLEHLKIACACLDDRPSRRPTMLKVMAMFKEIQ
# Procedure, shortened: as §1
Structure (SMILES),thermal shift delta Tm (LOC_OS01G01410-cb001) [°C],thermal shift delta Tm (LOC_OS01G02750-cb003) [°C],thermal shift delta Tm (LOC_OS01G10900-cb004) [°C],thermal shift delta Tm (LOC_OS01G13800-cb001) [°C],thermal shift delta Tm (LOC_OS01G14860-cb001) [°C],thermal shift delta Tm (LOC_OS01G21960-cb002) [°C],thermal shift delta Tm (LOC_OS01G39600-cb002) [°C],thermal shift delta Tm (LOC_OS01G48390-cb002) [°C],thermal shift delta Tm (LOC_OS01G51400-cb002) [°C],thermal shift delta Tm (LOC_OS01G52050-cb004) [°C]
Cc1nc(Nc2ncc(C(=O)Nc3c(C)cccc3Cl)s2)cc(N2CCN(CCO)CC2)n1 [Dasatinib],1.38,0.59,4.47,0.61,0.27,1.22,5.93,0.6,0.66,0.79
COc1cc(OC)cc(-c2cc3cnc(N)nc3nc2NC(=O)NC(C)(C)C)c1,0.51,1.48,0.1,0.07,0.48,0.33,-0.76,0.85,0.05,1.75
Cc1ccc2nc(NCCN)c3ncc(C)n3c2c1,0.42,0.41,1.16,0.4,0.19,0.57,-0.24,1.79,0.09,0.5
CCOc1cn(-c2ccc(F)cc2C)nc1C(=O)Nc1ccc(Oc2ccnc3cc(OC)c(OC)cc23)c(F)c1,0.08,1.86,0.01,-0.07,0.5,-0.29,0.58,0.48,0.45,2.08
Cc1cc(NC(=O)c2cccc(NC(=O)/C=C/CN(C)C)c2)ccc1Nc1nccc(-c2cccnc2)n1,1.77,1.69,4.22,0.46,1.25,1.6,6.45,1.99,0.73,0.75
CCc1cccc(CC)c1NC(=O)N1Cc2[nH]nc(NC(=O)c3ccc(N4CCN(C)CC4)cc3)c2C1,0.31,0.54,0.87,-0.49,0.31,0.34,2.21,0.01,0,0.17
Cc1ccc(-n2nc(C(C)(C)C)cc2NC(=O)Nc2ccc(OCCN3CCOCC3)c3ccccc23)cc1 [Doramapimod (BIRB 796)],0.6,0.28,0.4,0.47,1.26,0.35,0.04,0.73,0.2,1.1
COc1ccc(-c2cc3c(C)nc(N)nc3n([C@H]3CC[C@H](OCCO)CC3)c2=O)cn1,0.74,0.7,0.3,0.31,0.17,0.57,0.34,0.57,0.45,0.16
COc1cc(N2CCC(N3CCN(C)CC3)CC2)ccc1Nc1ncnc(Nc2ccccc2S(=O)(=O)C(C)C)n1,0.27,1.86,0.08,-0.11,0.33,0.28,0.25,0.94,0.37,0.61
C#Cc1cccc(Nc2ncnc3cc(OCCOC)c(OCCOC)cc23)c1 [Erlotinib],0.56,0.35,0.59,0.04,0.32,0.72,2.19,0.85,-0.14,0.19
Oc1cccc(-c2nc(N3CCOCC3)c3oc4ncccc4c3n2)c1,0.96,0.09,0.03,0.75,0.17,0.64,0.74,0.11,0.21,0.11
O=C1NC(=O)C(=Cc2ccc(-c3ccc(F)cc3)o2)S1 (stereo in doubt),0.61,1.08,0.58,0.53,0.85,1.54,0.11,0.58,0.18,0.58
C[C@@H]1COC(Nc2ccc3ncnc(Nc4ccc(OCc5nccs5)c(Cl)c4)c3c2)=N1 [Varlitinib],2.18,0.28,0.95,0.39,1.1,2.04,0.66,1.02,0.22,0.92
COc1cc2nccc(Oc3ccc(NC(=O)C4(C(=O)Nc5ccc(F)cc5)CC4)cc3)c2cc1OC,1.63,0.81,0.73,0.78,1.07,0.93,1.5,6.38,0.3,2.44
CNC(=O)c1cc(Oc2ccc(NC(=O)Nc3ccc(Cl)c(C(F)(F)F)c3)cc2)ccn1 [Sorafenib Tosylate],2.14,5.21,1.97,1.97,5.9,2.13,2.03,2.56,1.31,5.16
O=C(c1ccc(/C=C/c2n[nH]c3ccccc23)cc1)N1CCNCC1,5.18,3.06,1.43,-0.18,1.8,2.42,5.76,5.36,1.16,7.26
CCNc1nc(Nc2cc(F)c(C(=O)N3CCOCC3)cc2OC)ncc1C(F)(F)F,0.11,0.63,0.25,0.11,1.18,0.79,0.15,0.72,0.2,-0.2
CC(C)CCN1c2nc(Nc3cc(F)c(O)c(F)c3)ncc2N(C)C(=O)C1C (stereo not given),2.96,1.52,2.63,0.08,3.74,1.92,3.67,1.58,0.67,5.38
COc1ccc(CNC(=O)Nc2ncc([N+](=O)[O-])s2)cc1,0.9,0.85,0.34,0.54,3.27,1.49,-4.25,0.63,-0.45,0.42
O=C(Nc1nc2cccc(-c3ccc(CN4CCS(=O)(=O)CC4)cc3)n2n1)C1CC1 [Filgotinib (GLPG0634)],0.4,0.46,0.17,0.3,0.5,0.89,-0.06,0.26,0.32,1.03
